From PubChem BioAssay (Tox21)
Activity calls are given as the source filed them. Calls come from the whole dose curve; as a rule, active = well fitted curve in the direction sought with a large enough effect in the repeat runs; inconclusive = weak or mixed curves; inactive = flat fitted curve, though single readings scatter.

experiment: qHTS assay to test for compound auto fluorescence at 590 nm (red) in HepG2 cell free culture (AID 720684); conditions: cell-free medium autofluorescence, red 540/590 nm; series mostly up to 91.3 µM
From the text: U.S. Tox21 Program National Center for Advancing Translational Sciences [NCATS] NIH Chemical Genomics Center [NCGC] U.S. Environmental Protection Agency [EPA] National Institutes of Environmental Health Sciences [NIEHS] National Toxicology Program [NTP] U.S. Food and Drug Administration [FDA] Tox21 Assay Overview: Compound auto fluorescence often interferes with screening of the compound library against various biological targets and signaling pathways. Some of these compounds may have fluorophoric properties. Such properties may interfere with the assay outputs resulting in false positives and/or negatives. To decrease such complications and ensure the compound activities are relevant in terms of biological response, the Tox21 10K compound library was screened for auto fluorescence. From the fluorophores used as reporter signals in our screening assays, the auto fluorescence equivalencies of compounds against three fluorophores have been evaluated: Triamterene, Fluorescein and Rose Bengal sodium for blue, green and red fluorescence, respectively. The fluorescence intensities were measured using Excitation/Emission wavelengths at 405/460nm, 485/535nm and 540/590nm for blue, green and red labels, respectively. This assay includes the red fluorescence data.
Tox21 Assay Protocol Summary: 5 uL of culture medium (MEM containing 10% FBS) per well was dispensed into black wall/clear bottom 1536-well plates using a Multidrop Combi Dispenser (ThermoFisher Scientific, Waltham, MA). After 23 nL compound or DMSO vehicle was transferred into assay plate by a pintool work station (Kalypsys, San Diego, CA), fluorescence intensities in the assay plates were measured by an Envision (PerkinElmer, Shelton, CT) plate reader using three labels for measuring blue, green and red fluorescence at […] 460, 535 and 590nm respectively.
% is set by controls: 0 for no effect and ±100 for the full control effect.

| Compound | outcome | fluorescence, % of Rose Bengal |
| --- | --- | --- |
| Cc1ccccc1CO[C@@H]1C[C@@]2(C(C)C)CC[C@]1(C)O2 | inactive | – |
| Cc1nc(N)nc(N)n1 | inactive | – |
| CC(Oc1ccc(Oc2ncc(C(F)(F)F)cc2Cl)cc1)C(=O)O (stereo not given) | inactive | – |
| CN1CCC(O)(c2ccc(F)cc2)C(C(=O)c2ccc(F)cc2)C1 (stereo not given) | inactive | – |
| CCOP(=S)(OCC)Oc1cc(-c2ccccc2)on1 | inactive | – |
| N#CC(O)c1ccccc1 (stereo not given) | inactive | – |
| CCN(CC)CCOC(=O)C(C)(c1ccccc1)c1ccccc1 | inactive | – |
| CSc1nc(N=[N+]=[N-])nc(NC(C)C)n1 | inactive | – |
| CC(C)[N+](=O)[O-] | inactive | – |
| NC1=NC(=O)C(c2ccccc2)O1 (stereo not given) | inactive | – |
| Cc1nnc2n1-c1sc(CCC(=O)N3CCOCC3)cc1C(c1ccccc1Cl)=NC2 | inactive | – |
| CC(C)NCC(O)c1ccc(N)c(C#N)c1 (stereo not given) | inactive | – |
| CCc1cc2c(s1)-n1c(C)nnc1CN=C2c1ccccc1Cl | inactive | – |
| CCOP(=S)(OCC)SCSP(=S)(OCC)OCC | inactive | – |
| ClCC(Cl)(Cl)Cl | inactive | – |
| C[N+](=O)[O-] | inactive | – |
| COc1ccc2c(c1OC)CN1CCc3cc4c(cc3C1C2)OCO4 (stereo not given) | – | -0.268% [at 18.6 µM] (inactive) |
| N#CCBr | inactive | – |
| CC1=C(C(=O)Nc2ccccc2)S(=O)(=O)CCO1 | inactive | – |
| COc1ccc(C(=O)N2CCCC2=O)cc1 | inactive | – |

| Compound | outcome | fluorescence, % of Rose Bengal |
| --- | --- | --- |
| O=C(Nc1ccccc1)N(Cc1ccc(Cl)cc1)C1CCCC1 | inactive | – |
| C[C@]12CC[C@H]3[C@@H](CC=C4C[C@@H](O)CC[C@@]43C)[C@@H]1CC[C@@H]2O | inactive | – |
| CCCCCCBr | inactive | – |
| CCC#N | inactive | – |
| ClCCOCOCCCl | inactive | – |
| O=C(NCO)NCO | inactive | – |
| CN(N=O)C(N)=O | inactive | – |
| Nc1c(Br)cc([N+](=O)[O-])cc1[N+](=O)[O-] | inactive | – |
| [As]#[In] | inactive | – |
| CC(=O)CCc1ccc2c(c1)OCO2 | inactive | – |
| OCCBr | inactive | – |
| CC1(C)COP(Oc2ccccc2)OC1 | inactive | – |
| Cc1coc2c1CCC(C)C2 (stereo not given) | inactive | – |
| Nc1n[nH]c(N)n1 | inactive | – |
| CCCCN(CCCCO)N=O | inactive | – |
| COC(=O)c1ccccc1S(=O)(=O)NC(=O)N(C)c1nc(C)nc(OC)n1 | inactive | – |
| O=C1OC(c2ccc(O)c(S(=O)(=O)O)c2)(c2ccc(O)c(S(=O)(=O)O)c2)c2c(Br)c(Br)c(Br)c(Br)c21 | inactive | – |
| Cc1ncsc1CCCl | inactive | – |
| CCC(C)n1c(=O)[nH]c(C)c(Br)c1=O (stereo not given) | inactive | – |
| COc1cccc2c1cc([N+](=O)[O-])c1c(C(=O)O)cc3c(c12)OCO3 | inactive | – |
